# Bioassay records (PubChem BioAssay)
# Sampled rows, rich in hits. Any-hit rate of the full collection: about 4.2%.
# TCR activator: Activators of T cell receptors: qHTS campaign; primary human leukocytes, anti-CD3, IL-2 HTRF, 48 h; Potency, µM (top dose mostly 9.22 µM), for the others: at the highest dose activation of IL-2 secretion, most hits filed as activators; 330,000 tested, under 10 active; also: % of control where 0% means no effect
#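 Activity was scored as IL-2 release from primary human leukocytes given only a TCR signal (a-CD3 beads) plus compound for 48 hr. Detection used a two-antibody HTRF format read at 665nm.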
# Sfp inh: qHTS Assay for Inhibitors of Bacillus subtilis Sfp phosphopantetheinyl transferase (PPTase); 4'-phosphopantetheinyl transferase ffp (Bacillus subtilis), Q9F4F7; Potency, µM, for inactives: largest response in the series, negative = inhibition, actives largely listed as inhibitors; 3.5% of 310,000 active; Biochemical Sfp PPTase activity, qHTS;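 also: the enzyme is Sfp with the accession as filed and its product quenches rhodamine fluorescence; potency is read from the fitted curve at half-maximal effect; 0% = enzyme reaction without inhibitor and -100% = no enzyme wells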
#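 After 15 min at room temperature with compound, 15 nM Sfp received 5 uM rhodamine-CoA plus 12.5 uM BHQ-2-ybbR (50 mM Hepes pH 7.6, 10 mM MgCl2). Rate came from the fluorescence difference over 30 min, ex 525/em 598 nm.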
# ClpP mod: qHTS Assay for Activators of ClpP; ATP-dependent Clp protease proteolytic subunit (Bacillus subtilis (strain 168)), P80244; purified B. subtilis ClpP, FRET peptide cleavage, 20 min; Potency, µM (series often up to 57.5 µM), inactives show at the highest dose activity change, negative = active; 1.9% of 340,000 active; AID 651965, 2013; active = well fitted falling curve with a large enough effect; inconclusive = small, poorly fitted or top-dose-only effect; inactive = no such curve, though single readings can be large or run the other way; also: potency is read from the fitted curve at half-maximal effect; the source files actives as falling curves though it sought activators and does not explain the sign; nearly all actives have a fitted effect of over 65% in size
#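 Purified B. subtilis ClpP, 10 microg/mL final in Tris/HCl pH8 with KCl, BSA, glycerol and Tween-20, cleaved an Abz/nitrotyrosine-quenched decapeptide. Fluorescence (ex 320, em 430) was read at 0 and 20 min at room temperature. Delta was normalized to 5.8 microM ADEP and DMSO/no-enzyme controls.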
# uPA generation: qHTS for Inhibitors of Cell Surface uPA Generation | cell surface uPA generation assay, qHTS | Potency, µM (top dose mostly 38.3 µM), for inactives: top-dose activity change, negative = inhibition, usual class: inhibitors | 0.31% of 330,000 active; active = well fitted inhibition curve with a large enough effect; inconclusive = small, poorly fitted or top-dose-only effect; inactive = no such curve, though single readings can be large or run the other way; tested in mouse RAW 264.7 cells; also: potency is read from the fitted curve at half-maximal effect; % is scaled to controls: 0 for no effect and ±100 for the full control effect; nearly all actives have a fitted effect of over 55% in size
# Active calls of the source: *; u = inconclusive; x = no result given; [ ] = remark or other dose. Unless noted, calls follow the shape of the dose curve; as a rule, active = well fitted curve in the direction sought with a large enough effect; inconclusive = small, poorly fitted or top-dose-only effect, or another doubt; inactive = no such curve, though single readings can be large; an effect the other way counts as inactive or inconclusive.
SMILES,TCR activator,Sfp inh,ClpP mod,uPA generation
CC(C)OP(=O)(OC(C)C)C1(NS(=O)(=O)c2ccc(Cl)cc2)C=C(Cl)C(=O)C(Cl)=C1,5%,89µM*,1%,5%
CCOC(=O)c1c(C)[nH]c(CCC(=O)Nc2ccccc2C(=O)OC)c1C,x,x,-2%,x
Cc1cn2c(=O)cc(COC(=O)c3cccc(NC(=O)C(C)Oc4ccccc4)c3)nc2s1 (stereo not given),x,x,-24%,x
COc1ccc(-c2ccc(-c3noc(-c4cc(OC)cc(OC)c4)n3)c(OC)n2)cc1,x,x,16µM*,x
COC(=O)C1=C(C)N(Cc2ccccc2)C(=O)N[C@H]1c1cccc(F)c1,-2%,15%,-3%,3%
C/C(CCc1ccc2c(c1)OCO2)=N\N=C(/N)SC1CC(=O)N(c2ccccc2F)C1=O (stereo not given),3%,79µM*,0%,-4%
Nc1nsc2ccccc12,1%,u,32µM*,u
COc1ccc(CC(=O)Nc2ccc(-c3cn4ccccc4n3)cc2)cc1,-5%,-9%,28µM*,-5%
Cc1ccc2nc(/N=C(\N)NC(=O)NC3CCCCC3)nc(C)c2c1,-3%,45µM*,x,-2%
Cc1ccc(C)c(OCCC(=O)OCC(=O)N2CCN(S(=O)(=O)c3ccc(Cl)cc3)CC2)c1,-2%,x,-4%,10µM*
CC(C)(C)c1csc(NNC(=O)c2ccc(Cl)cc2)n1,4%,45µM*,x,5%
O=C1CCCc2c1ccc1ccccc21,6%,x,-3%,-5%
O=C1NC(c2cccs2)Nc2sc3c(c21)CCCC3 (stereo not given),3%,45µM*,-24%,-2%
Cc1ccc(N2C(=O)CC(Sc3nc4ccccc4o3)C2=O)cc1Cl (stereo not given),x,50µM*,-1%,-1%
CC1(C)OC(=O)C2(Cc3ccc(Br)cc3N3CCCCC32)C(=O)O1 (stereo not given),x,x,-11%,x
COCCn1c(=S)[nH]c2cc(C(=O)NCC3CCCO3)ccc2c1=O (stereo not given),-3%,u,2%,x
C[C@@H]1O[C@H](O[C@@H]2C(O)[C@H](O)[C@@H](CO)O[C@H]2Oc2cc(O)c3c(=O)cc(-c4ccc(O)cc4)oc3c2)[C@H](O)[C@H](O)[C@H]1O (stereo not given in full),x,4%,x,x
Cc1c(-n2cc(C(=O)O)c(=O)c3cc(F)c(N4CCCC(O)C4)c(F)c32)c(=O)n(-c2ccccc2)n1C (stereo not given),1%,-9%,10µM*,0%
O=C1C(C=NCCCN2CCOCC2)=C(O)c2ccccc21,-1%,5%,0%,2%
COc1ccc(C2C(C#N)=C(N)Oc3c2sc2nc(C)cc(C)c32)cc1 (stereo not given),2%,9%,28µM*,-6%
Cc1ccc(S(=O)(=O)N(CC(=O)Nc2cccnc2)c2cccc(Br)c2)cc1,4%,6%,-1%,u
O=C(Nc1ccccc1)C1=C[C@@H](c2coc3ccccc3c2=O)C[C@@H](OCCCCO)O1,0%,17%,4%,8%
O=C(NCCCCN1CCN(c2cccc(Cl)c2Cl)CC1)c1ccc2c(c1)Cc1ccccc1-2,x,-1%,x,x
CCc1c(C)c2ccc(OCC(=O)OC)cc2oc1=O,0%,16%,14µM*,x
O=c1cc(-c2ccccc2)nc2cc(-c3ccco3)[nH]n12,-6%,25µM*,5%,2%
SMILES,TCR activator,Sfp inh,ClpP mod,uPA generation
CC1(C)NC(=O)N(CC(=O)N2CCCC(C(F)(F)F)C2)C1=O (stereo not given),-3%,x,0%,-1%
CC1(C)CC2C1CCC1(C)OC2(C)CCC1O (stereo not given),x,-6%,x,x
CCN(CC)C(=O)CSc1nc(N)c(C#N)c(-c2cccs2)c1C#N,-4%[46.1 µM],5%,u,x
Cc1c(-c2ccc(Br)cc2)nc2ccccn12,3%[46.1 µM],3%,25µM*,-4%
COC(=O)c1cc(C#N)c(SCc2ccccc2)nc1C,-7%,-25%,1%,0%
Cc1ccc(C(=O)c2c3ccc(C(F)(F)F)cc3[n+]([O-])n2CCCN)cc1,5%,x,-4%,-14%
O=C(NC1C2CC3CC(C2)CC1C3)c1ccc2c(c1)OCO2 (stereo not given),-9%,5%,20µM*,4%
CCOc1ccccc1OCCCC(=O)NNC(=O)c1cc(C)oc1C,-13%,x,0%,7%
O=C(Nc1cccc(C(=O)O)c1)/C(=C\c1ccco1)NC(=O)c1ccccc1Cl,5%,-5%,1%,5%
Cc1ccn2cc(-c3cnoc3C)nc2c1,1%,4%,14µM*,-8%
CC1(C)CC(=O)c2cc(OCC(=O)N3CCCCCC3)ccc2O1,1%,-3%,28µM*,x
CCSc1nc2c(c(=O)[nH]1)C(c1ccc(C)cc1)C1=C(CCCC1=O)N2 (stereo not given),2%,21%,x,4%
CCCCN(CCCC)CCCNC(=O)Cn1cc2c(n1)-c1c(oc(C(=O)N3CCCC3)c1C)CC2,-3%,11%,5%,-14%
CC(=O)Nc1ccc(-c2cc(C(=O)O)c3ccccc3n2)cc1,-3%,-1%,4%,-15%
CN(C)CCOCCOc1ccccc1-c1ccccc1,0%,79µM*,0%,x
CCCNc1nc(-c2cc(-c3ccc(Cl)cc3)on2)cc(C(C)C)n1,-1%,-11%,u,3%
CCOC(=O)C1CCC(CN(Cc2ccc(OC)cc2)S(=O)(=O)c2ccc(F)c(C(=O)Nc3cc(Cl)ccc3OC)c2)CC1 (stereo not given),x,x,-9%,x
c1ccc2c(-n3ccnc3)nc(-c3ccoc3)nc2c1,x,-8%,x,x
CCOc1ccccc1NS(=O)(=O)c1c(C)nc2sccn2c1=O,x,x,1%,x
CC(Nc1ncnc2c1cnn2-c1cccc(Cl)c1)c1ccccc1 (stereo not given),x,x,-9%,x
CCOc1ccc(C(C)NC(=O)CCC(=O)O)cc1 (stereo not given),3%,14%,28µM*,5%
O=[N+]([O-])C(=C1Nc2ccccc2N1)C(Cl)=C(Cl)Cl,-1%,89µM*,-4%,u
COC(=O)C(C)Sc1n[nH]c(=S)s1 (stereo not given),0%,50µM*,2%,0%
CCCc1cc(=O)[nH]c(SCC(=O)c2cc(C)n(C3CC3)c2C)n1,2%,2%,18µM*,9%
CCOC(=O)C(C)Oc1cccc2c(=O)n(CC(=O)Nc3ccc(OC)cc3)ccc12 (stereo not given),x,x,5%,x
N#Cc1c(N2CCN(C(=O)c3ccccc3Cl)CC2)nc(-c2ccccc2)c2c1CCCC2,0%,-20%,5%,1%
Cc1sc2nc3c(C(=O)N4CCCC4)cc(C(=O)c4ccccc4O)cn3c(=O)c2c1C,5%,22µM*,1%,4%
O=C(O)CCc1ccc(-c2ccccc2)n1-c1cccc(Br)c1,x,x,-6%,x
